# Assay results published in the supplement of paper PMC10849652.
# The full data set covers some 8,800 targets. This sample favours those with a hit. About 0.5% of all pairs of compound and target were hits. A number with no mark means an inactive call.
# What was measured:
# Assay in all cases: log2 fold change, soluble protein after heating vs DMSO (PISA); higher = thermal stabilisation; K562 lysate, 10 uM; active = over 0.2 and 3.5 SD of the protein, either way, in both replicates (recomputed)
# [1] = compound: NCC(=O)Nc1ccc(-n2nc(C(F)(F)F)cc2-c2ccc3c(ccc4ccccc43)c2)cc1
# Summary of the method: (§1)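 Following dounce homogenisation of K562 pellets in PBS pH 7.4 with 1 mM MgCl2, crude extract at 1 mg/mL protein was incubated for 30 min with 10 μM compound. Aliquots were then heated for 3 min over 48°C-58°C and pooled, NP-40 was added to 0.5% at 4°C, and soluble protein was recovered as the supernatant at 21,000xg for 90 min. Channel-sum-equalised TMTpro 16plex LC-MS/MS quantified this protein. Each value, from duplicates, is a log-two fold change in thermal stability relative to solvent controls.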
# vorinostat = compound: O=C(CCCCCCC(=O)Nc1ccccc1)NO [vorinostat]
# Summary of the method: as §1
# silmitasertib = compound: O=C(O)c1ccc2c(c1)nc(Nc1cccc(Cl)c1)c1ccncc12 [silmitasertib]
# Summary of the method: as §1
# [2] = compound: O=C1NC(=O)C(c2cnc3ccccn23)=C1c1cn2c3c(cc(F)cc13)CN(C(=O)N1CCCCC1)CC2
# Summary of the method: as §1
# entospletinib = compound: c1cn2cc(-c3ccc4cn[nH]c4c3)nc(Nc3ccc(N4CCOCC4)cc3)c2n1 [entospletinib]
# Summary of the method: as §1
# Sequence of UniProt Q99729 (Q99729 whole entry, looked up): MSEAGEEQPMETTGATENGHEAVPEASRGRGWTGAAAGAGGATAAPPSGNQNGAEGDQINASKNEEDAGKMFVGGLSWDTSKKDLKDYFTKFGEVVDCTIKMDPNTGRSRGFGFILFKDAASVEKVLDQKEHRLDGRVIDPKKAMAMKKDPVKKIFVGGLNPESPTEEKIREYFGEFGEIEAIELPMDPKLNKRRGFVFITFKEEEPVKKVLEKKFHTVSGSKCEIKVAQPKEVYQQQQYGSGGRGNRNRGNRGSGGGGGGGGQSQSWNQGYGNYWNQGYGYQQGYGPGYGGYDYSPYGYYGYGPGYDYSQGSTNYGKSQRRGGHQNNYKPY
# Sequence of UniProt Q9BX10 (Q9BX10 whole entry, looked up): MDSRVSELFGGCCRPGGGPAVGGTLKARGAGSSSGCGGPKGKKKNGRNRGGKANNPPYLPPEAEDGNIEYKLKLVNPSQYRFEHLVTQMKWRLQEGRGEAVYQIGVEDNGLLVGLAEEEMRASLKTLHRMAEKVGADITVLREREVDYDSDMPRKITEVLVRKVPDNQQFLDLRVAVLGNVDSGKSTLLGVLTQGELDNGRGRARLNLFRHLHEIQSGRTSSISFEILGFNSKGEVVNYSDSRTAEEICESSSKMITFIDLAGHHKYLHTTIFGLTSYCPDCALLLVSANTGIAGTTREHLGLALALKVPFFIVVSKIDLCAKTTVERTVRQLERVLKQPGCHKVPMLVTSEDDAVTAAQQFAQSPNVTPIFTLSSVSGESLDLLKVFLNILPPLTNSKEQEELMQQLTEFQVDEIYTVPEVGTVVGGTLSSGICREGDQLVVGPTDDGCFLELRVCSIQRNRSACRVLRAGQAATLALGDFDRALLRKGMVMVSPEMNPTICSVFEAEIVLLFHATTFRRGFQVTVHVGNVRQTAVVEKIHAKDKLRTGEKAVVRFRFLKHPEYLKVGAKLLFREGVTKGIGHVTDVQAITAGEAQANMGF
# Sequence of UniProt P15260 (P15260 whole entry, looked up): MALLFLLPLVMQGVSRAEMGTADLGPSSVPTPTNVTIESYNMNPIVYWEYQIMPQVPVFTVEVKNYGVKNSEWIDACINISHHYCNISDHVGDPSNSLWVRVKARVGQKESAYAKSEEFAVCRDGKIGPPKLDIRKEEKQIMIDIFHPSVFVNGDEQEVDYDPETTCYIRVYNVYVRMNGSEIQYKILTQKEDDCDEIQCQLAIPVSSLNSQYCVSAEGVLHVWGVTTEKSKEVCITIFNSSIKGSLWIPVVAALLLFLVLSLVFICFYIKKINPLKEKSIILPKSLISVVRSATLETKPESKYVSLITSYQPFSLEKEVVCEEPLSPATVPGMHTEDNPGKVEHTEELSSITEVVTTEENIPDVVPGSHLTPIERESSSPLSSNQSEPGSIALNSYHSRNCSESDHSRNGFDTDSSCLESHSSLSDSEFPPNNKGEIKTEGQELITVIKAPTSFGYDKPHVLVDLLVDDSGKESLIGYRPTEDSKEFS
# Sequence of UniProt Q13418 (Q13418 whole entry, looked up): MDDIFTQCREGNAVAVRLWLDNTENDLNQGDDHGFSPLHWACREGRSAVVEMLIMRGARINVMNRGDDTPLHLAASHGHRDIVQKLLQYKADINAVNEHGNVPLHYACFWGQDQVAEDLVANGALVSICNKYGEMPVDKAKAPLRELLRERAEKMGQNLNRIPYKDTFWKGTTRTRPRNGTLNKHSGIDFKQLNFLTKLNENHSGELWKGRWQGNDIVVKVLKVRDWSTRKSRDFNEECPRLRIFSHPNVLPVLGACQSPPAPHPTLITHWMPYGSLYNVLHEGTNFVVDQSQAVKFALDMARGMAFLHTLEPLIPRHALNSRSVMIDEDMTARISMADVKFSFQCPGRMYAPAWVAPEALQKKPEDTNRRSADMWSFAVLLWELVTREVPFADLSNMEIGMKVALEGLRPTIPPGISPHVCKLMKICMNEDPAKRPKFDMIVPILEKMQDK
# Sequence of UniProt Q53T59 (Q53T59 whole entry, looked up): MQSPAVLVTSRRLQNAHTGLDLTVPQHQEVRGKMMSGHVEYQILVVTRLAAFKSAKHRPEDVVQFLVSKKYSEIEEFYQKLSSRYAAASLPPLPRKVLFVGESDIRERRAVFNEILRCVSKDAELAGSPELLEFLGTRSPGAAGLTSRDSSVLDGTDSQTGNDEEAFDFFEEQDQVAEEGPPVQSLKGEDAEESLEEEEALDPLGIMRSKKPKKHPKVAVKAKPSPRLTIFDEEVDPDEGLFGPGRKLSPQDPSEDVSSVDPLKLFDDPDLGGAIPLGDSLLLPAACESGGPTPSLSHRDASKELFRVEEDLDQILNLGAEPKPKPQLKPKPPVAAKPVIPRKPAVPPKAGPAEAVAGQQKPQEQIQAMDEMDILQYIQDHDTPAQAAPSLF
# Sequence of UniProt Q53GQ0 (Q53GQ0 whole entry, looked up): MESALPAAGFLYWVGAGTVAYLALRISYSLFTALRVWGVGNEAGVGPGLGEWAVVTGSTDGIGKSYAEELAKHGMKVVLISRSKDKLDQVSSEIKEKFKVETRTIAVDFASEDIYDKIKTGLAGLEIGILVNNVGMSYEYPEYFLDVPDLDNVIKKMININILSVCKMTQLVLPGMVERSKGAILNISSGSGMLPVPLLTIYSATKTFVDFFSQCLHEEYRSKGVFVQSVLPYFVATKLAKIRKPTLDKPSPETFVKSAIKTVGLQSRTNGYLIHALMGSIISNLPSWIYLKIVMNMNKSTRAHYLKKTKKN
# Sequence of UniProt Q5T447 (Q5T447 whole entry, looked up): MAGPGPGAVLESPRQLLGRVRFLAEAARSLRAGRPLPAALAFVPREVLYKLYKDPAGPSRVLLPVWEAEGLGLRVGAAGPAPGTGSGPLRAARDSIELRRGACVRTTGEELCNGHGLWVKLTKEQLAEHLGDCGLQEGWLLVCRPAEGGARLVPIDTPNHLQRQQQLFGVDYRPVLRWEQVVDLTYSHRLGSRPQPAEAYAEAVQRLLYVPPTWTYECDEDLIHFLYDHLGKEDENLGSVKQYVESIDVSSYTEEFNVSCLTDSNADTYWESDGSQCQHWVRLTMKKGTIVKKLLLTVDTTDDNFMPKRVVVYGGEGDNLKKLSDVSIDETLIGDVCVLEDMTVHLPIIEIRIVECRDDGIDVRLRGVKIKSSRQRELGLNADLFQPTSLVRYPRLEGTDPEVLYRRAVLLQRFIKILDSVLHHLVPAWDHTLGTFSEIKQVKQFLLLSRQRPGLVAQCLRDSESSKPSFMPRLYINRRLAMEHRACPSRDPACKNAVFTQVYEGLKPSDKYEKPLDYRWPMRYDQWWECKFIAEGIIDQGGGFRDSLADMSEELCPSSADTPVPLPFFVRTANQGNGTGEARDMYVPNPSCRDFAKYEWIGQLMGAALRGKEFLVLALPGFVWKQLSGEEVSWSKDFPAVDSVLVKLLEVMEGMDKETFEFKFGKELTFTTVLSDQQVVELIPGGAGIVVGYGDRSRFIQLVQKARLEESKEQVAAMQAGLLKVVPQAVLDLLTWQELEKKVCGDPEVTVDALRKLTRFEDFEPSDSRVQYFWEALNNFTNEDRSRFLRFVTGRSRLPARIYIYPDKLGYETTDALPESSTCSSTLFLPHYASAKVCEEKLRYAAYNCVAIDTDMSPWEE
# Sequence of UniProt Q9NWZ3 (Q9NWZ3 whole entry, looked up): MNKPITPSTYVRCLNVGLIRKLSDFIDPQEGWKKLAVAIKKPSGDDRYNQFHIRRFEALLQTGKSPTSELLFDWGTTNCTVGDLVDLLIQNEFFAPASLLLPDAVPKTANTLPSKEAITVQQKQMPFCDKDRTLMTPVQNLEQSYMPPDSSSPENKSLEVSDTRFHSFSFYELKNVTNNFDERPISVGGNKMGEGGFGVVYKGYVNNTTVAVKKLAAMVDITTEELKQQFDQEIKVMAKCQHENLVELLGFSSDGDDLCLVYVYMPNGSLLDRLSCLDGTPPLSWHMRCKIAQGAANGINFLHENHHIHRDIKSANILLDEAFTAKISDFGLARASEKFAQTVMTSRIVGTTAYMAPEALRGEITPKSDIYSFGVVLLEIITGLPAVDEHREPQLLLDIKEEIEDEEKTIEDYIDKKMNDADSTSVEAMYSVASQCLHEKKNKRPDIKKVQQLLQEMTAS
# Sequence of UniProt Q9H9Y4 (Q9H9Y4 whole entry, looked up): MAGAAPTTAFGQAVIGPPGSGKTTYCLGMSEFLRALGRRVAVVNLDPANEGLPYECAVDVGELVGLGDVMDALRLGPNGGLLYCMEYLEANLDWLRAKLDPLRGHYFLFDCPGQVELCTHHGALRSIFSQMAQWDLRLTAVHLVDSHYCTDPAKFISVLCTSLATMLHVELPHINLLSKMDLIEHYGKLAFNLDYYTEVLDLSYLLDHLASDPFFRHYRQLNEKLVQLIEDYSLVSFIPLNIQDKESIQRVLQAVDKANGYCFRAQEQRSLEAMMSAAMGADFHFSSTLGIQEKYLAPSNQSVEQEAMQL
# Sequence of UniProt Q8IY47 (Q8IY47 whole entry, looked up): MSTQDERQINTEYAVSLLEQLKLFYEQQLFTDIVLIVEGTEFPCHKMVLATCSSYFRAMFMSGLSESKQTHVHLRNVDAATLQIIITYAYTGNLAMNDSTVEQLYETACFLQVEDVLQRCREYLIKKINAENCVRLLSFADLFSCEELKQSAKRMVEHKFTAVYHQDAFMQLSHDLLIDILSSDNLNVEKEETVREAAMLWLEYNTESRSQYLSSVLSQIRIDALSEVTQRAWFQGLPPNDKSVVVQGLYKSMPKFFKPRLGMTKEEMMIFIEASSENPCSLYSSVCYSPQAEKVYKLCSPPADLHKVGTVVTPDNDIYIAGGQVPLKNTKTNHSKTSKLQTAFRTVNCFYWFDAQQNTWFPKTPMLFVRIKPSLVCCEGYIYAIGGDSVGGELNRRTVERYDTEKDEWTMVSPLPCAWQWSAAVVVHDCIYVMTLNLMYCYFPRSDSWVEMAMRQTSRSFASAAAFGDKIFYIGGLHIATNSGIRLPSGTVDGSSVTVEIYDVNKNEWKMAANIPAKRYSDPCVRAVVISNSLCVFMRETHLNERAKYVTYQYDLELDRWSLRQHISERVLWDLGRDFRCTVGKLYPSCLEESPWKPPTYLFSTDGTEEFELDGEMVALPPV
# Sequence of UniProt Q01628 (Q01628 whole entry, looked up): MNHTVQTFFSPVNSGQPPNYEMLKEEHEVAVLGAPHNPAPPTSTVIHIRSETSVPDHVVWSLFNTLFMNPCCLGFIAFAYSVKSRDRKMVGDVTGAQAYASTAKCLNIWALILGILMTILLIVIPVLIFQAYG
Target,log2 fold change [1],log2 fold change (vorinostat),log2 fold change (silmitasertib),log2 fold change [2],log2 fold change (entospletinib)
H2AFY (UniProt O75367),0.008,0.142,-0.029,-0.02,0.079
IMMT (UniProt C9J406),-0.084,0.174,0.092,-0.002,-0.172
KATNBL1 (UniProt Q9H079),0.111,-0.176,-0.02,0.144,0.234
GOLGA6B (UniProt A6NDN3),0.019,0.117,-0.002,0.353 (active),-0.084
HMGB2 (UniProt P26583),0.004,0.122,-0.052,0.047,0.003
IFNGR1 (UniProt P15260),0.15,0.147,-0.006,0.046,-0.042
GTPBP2 (UniProt Q9BX10),0.029,-0.289 (active),0,-0.003,0.056
GTF3C5 isoform 3 (UniProt Q9Y5Q8),0.002,-0.296 (active),0.016,0.04,-0.021
HAUS2 (UniProt Q9NVX0),-0.052,-0.514 (active),-0.037,0.039,-0.029
INPPL1 (UniProt O15357),0.025,-0.528 (active),0.057,0.017,-0.015
HNRNPD isoform 2 (UniProt Q14103),0.018,0.155,0.009,0.063,-0.006
IGF2BP3 (UniProt O00425),-0.012,-0.305 (active),0.025,0,0.006
HECTD3 (UniProt Q5T447),-0.015,-0.253 (active),0.109,-0.02,0.022
INTS7 (UniProt Q9NVH2),0.017,-0.149,-0.011,0.189,0.03
GPX4 (UniProt P36969),-0.007,-0.306 (active),0.017,-0.023,0.037
IGF2BP2 (UniProt Q9Y6M1),-0.016,-0.239 (active),0.088,0,0.026
IFITM3 (UniProt Q01628),-0.02,0.067,-0.129,0.069,0.059
HNRNPUL1 (UniProt Q9BUJ2),-0.02,0.122,0.012,-0.022,-0.02
HDAC6 (UniProt Q9UBN7),-0.039,0.513 (active),0.016,-0.047,0.007
INTS3 (UniProt Q68E01),0.049,-0.244 (active),0.015,-0.063,0.009
KHDRBS1 (UniProt Q07666),0.005,-0.583 (active),0.018,0.016,0.008
IMPACT (UniProt Q9P2X3),0.019,-0.125,-0.096,-0.082,-0.027
GLB1 (UniProt P16278),0.003,-0.013,-0.03,-0.043,-0.018
KCTD20 (UniProt Q7Z5Y7),-0.137,-0.323 (active),0.035,0.053,0.091
KBTBD4 isoform 2 (UniProt Q9NVX7),0.025,-0.311 (active),0.012,-0.023,-0.012
IRAK4 (UniProt Q9NWZ3),-0.031,-0.218,0.055,-0.106,0.042
HTT (UniProt P42858),-0.029,-0.331 (active),0.04,0,-0.042

Target,log2 fold change [1],log2 fold change (vorinostat),log2 fold change (silmitasertib),log2 fold change [2],log2 fold change (entospletinib)
KBTBD2 (UniProt Q8IY47),0.047,0.145,-0.039,0.038,0.026
HSD17B12 (UniProt Q53GQ0),0.025,-0.009,-0.05,-0.078,0.041
GMIP (UniProt Q9P107),-0.018,-0.302 (active),0.058,0.021,-0.038
GSTM4 (UniProt Q03013),0.025,0.015,0.301 (active),0.012,-0.03
GON4L (UniProt Q3T8J9),-0.051,-0.162,0.066,-0.076,0.067
IRF2BP1 (UniProt Q8IU81),0.021,-0.4 (active),-0.003,-0.03,0.01
H4C1 (UniProt P62805),0.043,0.09,0.007,-0.038,-0.057
IRF2BPL (UniProt Q9H1B7),-0.018,-0.324 (active),0.02,0.006,-0.065
HDGFL2 isoform 2 (UniProt Q7Z4V5),0.02,0.117,-0.013,0.01,-0.012
ISOC2 (UniProt Q96AB3),-0.064,0.304 (active),-0.036,0,0.033
HS1BP3 (UniProt Q53T59),0.03,0.139,-0.038,-0.027,-0.033
GUSB (UniProt P08236),0.021,0.043,0.015,-0.026,-0.029
INTS5 (UniProt Q6P9B9),-0.045,-0.56 (active),0.088,0.039,0.093
INTS8 (UniProt Q75QN2),-0.012,-0.401 (active),0.071,-0.016,0.054
HNRNPH2 (UniProt P55795),-0.008,-0.243 (active),0.005,-0.054,0.002
HAUS4 (UniProt Q9H6D7),-0.022,-0.255 (active),0.045,-0.017,-0.018
IARS (UniProt P41252),0.014,-0.325 (active),0.046,-0.008,0.031
KDM5B isoform 2 (UniProt Q9UGL1),0.11,0.085,-0.018,0.116,-0.037
HMGCL (UniProt P35914),-0.025,-0.226 (active),0.059,0.033,0
HECTD4 (UniProt J3KPF0),0.051,-0.472 (active),-0.003,0.032,0.001
HAUS5 (UniProt O94927),0.031,-0.416 (active),0.045,-0.015,0.013
GLUD2 (UniProt P49448),0.297 (active),0.096,0.022,0.026,-0.084
HSPA8 (UniProt E9PK54),0.068,-0.004,-0.037,-0.022,0.012
ILK (UniProt Q13418),-0.047,-0.343 (active),0.086,0.019,0.096
GPN2 (UniProt Q9H9Y4),0.006,-0.093,0.009,-0.062,0.203
HEATR3 (UniProt Q7Z4Q2),-0.03,-0.5 (active),0.013,-0.017,-0.006
HNRNPAB isoform 3 (UniProt Q99729),0.067,0.189,-0.01,0.008,-0.019
